The values that follow come from PubChem BioAssay (NCATS).

Assay [1] is described as follows: qHTS assay for small molecule activators of the p53 signaling pathway (AID 651743; active = well fitted activation curve with a large enough effect in the signal ratio, not every such curve was filed as active; the % refers to the signal ratio; note: potency is the fitted concentration of half-maximal effect; for activation: series mostly up to about 92 µM; % of control where 0% means no effect). The conditions noted are these: HCT-116 p53RE-bla, beta-lactamase FRET ratio, 16 h; activation: hits give high values. In a few lines: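 p53RE-bla HCT-116 cells with a stably integrated beta-lactamase reporter under p53 response elements were plated, rested 5 hours at 37 C/5% CO2, then exposed to compounds in DMSO for 16 hours at 37 C. LiveBLAzer B/G FRET substrate was read after 2 hours at room temperature.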

For assay [2], the target named is Tumor necrosis factor (Homo sapiens) (UniProt P01375). Kind of assay: qHTS assay to identify small molecules that stimulate Tumor Necrosis Factor-alpha (TNF-alpha) secretion (AID 651757; active = well fitted curve in the direction sought with a large enough effect in the signal ratio; the % refers to the signal ratio; note: 0% is about no effect). In a few lines: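 Secreted TNF-alpha from compound-treated THP-1 cells (17 hrs, 37 C) was quantified with a homogeneous time-resolved fluorescence antibody assay.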
Chain of Tumor necrosis factor (Homo sapiens) (P01375 whole entry, looked up): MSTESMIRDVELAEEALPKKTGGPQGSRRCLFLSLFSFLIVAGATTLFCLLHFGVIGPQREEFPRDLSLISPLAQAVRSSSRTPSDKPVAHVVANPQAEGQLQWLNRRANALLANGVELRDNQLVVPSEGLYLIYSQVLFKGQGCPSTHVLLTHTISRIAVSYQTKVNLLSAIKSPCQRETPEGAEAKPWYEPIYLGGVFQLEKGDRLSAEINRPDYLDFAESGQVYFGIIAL
Background: In qHTS, concentration-response curves come from the screen itself.

The nature of assay [3]: qHTS assay to identify small molecules that stimulate interleukin-8 (IL-8) secretion (AID 651758; active = well fitted activation curve with a large enough effect in the signal ratio; the % refers to the signal ratio; note: 0% is about no effect). In short, it runs like this: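 THP-1, 2000 cells/well; cpd 16 h, 37 C; add cryptate + XL665 anti-IL-8 Abs; RT 1-3 h; TR-FRET read.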
Assay [4] can be described thus: qHTS assay for environmental chemicals that activate the Aryl hydrocarbon Receptor (AhR) signaling pathway (AID 651777). For activation: % of control where 0% means no effect. Note: nearly all actives have a fitted effect of over 15% in size. Note: potency is the fitted concentration of half-maximal effect. The conditions noted are these: 1A2-DRE human hepatoma cells, luciferase, 24 h; activation: hits give high values. In short, it runs like this:
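Luminescence read-out: One-Glo added for 30 min at RT after 24 hr compound treatment (37 C, 5% CO2) of human hepatoma cells expressing a DRE/CYP1A2 promoter–luciferase reporter; increased signal indicates AhR activation.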

For assay [5], the target named is Nuclear receptor ROR-gamma (Homo sapiens) (UniProt P51449). Kind of assay: qHTS assay for small molecule antagonists of the retinoid-related orphan receptor gamma (ROR-gamma) signaling pathway (AID 651802). Note: series mostly up to about 92 µM; % is set by controls: 0 for no effect and ±100 for the full control effect; nearly all actives have a fitted effect of over 60% in size. In short, it runs like this: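 Antagonism is scored as a fall in luminescence from a RORE-luciferase reporter in CHO cells expressing ROR under a TET-inducible promoter, measured 16hr after doxycycline induction in the presence of compound.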
Chain of Nuclear receptor ROR-gamma (Homo sapiens) (P51449 whole entry, looked up): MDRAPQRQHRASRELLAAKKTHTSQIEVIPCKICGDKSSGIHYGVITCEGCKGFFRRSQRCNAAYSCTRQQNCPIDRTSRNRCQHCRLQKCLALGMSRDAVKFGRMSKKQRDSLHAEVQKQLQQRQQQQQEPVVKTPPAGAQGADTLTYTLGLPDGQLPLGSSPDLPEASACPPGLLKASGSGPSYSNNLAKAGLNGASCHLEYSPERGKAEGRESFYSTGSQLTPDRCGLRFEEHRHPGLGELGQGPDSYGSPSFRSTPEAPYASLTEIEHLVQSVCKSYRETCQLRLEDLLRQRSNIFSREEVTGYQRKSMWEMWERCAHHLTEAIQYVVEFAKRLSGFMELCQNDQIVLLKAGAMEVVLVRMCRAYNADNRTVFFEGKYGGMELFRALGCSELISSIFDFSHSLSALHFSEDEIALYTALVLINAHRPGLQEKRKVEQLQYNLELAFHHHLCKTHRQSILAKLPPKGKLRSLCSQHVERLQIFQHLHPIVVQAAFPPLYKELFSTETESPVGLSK

The nature of assay [6]: qHTS assay for small molecule antagonists of the retinoid-related orphan receptor gamma (ROR-gamma) signaling pathway - cell viability counter screen (AID 720652; active = well fitted curve in the direction sought with a large enough effect in the repeat runs; an effect the other way counts as inactive or inconclusive;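 note: series mostly up to about 92 µM; compound exposure lasted 16 hr before ATP read; % is set by controls: 0 for no effect and ±100 for the full control effect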). In short, it runs like this: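 Cytotoxicity is quantified via intracellular ATP (CellTiter-Glo luminescence) in doxycycline-induced CHO ROR response element-luciferase reporter cells treated with compound for 16 hr at 37 C, 5% CO2.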

A short description of assay [7]: qHTS assay for small molecule agonists of the antioxidant response element (ARE) signaling pathway (AID 651741; active = well fitted activation curve with a large enough effect in the signal ratio; the % refers to the signal ratio; note: potency is the fitted concentration of half-maximal effect; for activation: % of control where 0% means no effect). In short, it runs like this: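 ARE-bla HepG2 cells (beta-lactamase reporter under ARE control) were plated at 2,000 cells/well, preincubated 5 h at 37 C/5% CO2, then treated with DMSO-dissolved compounds for 16 h at 37 C; LiveBLAzer B/G FRET substrate added, fluorescence read after 2 h at room temperature.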

The nature of assay [8]: qHTS assay for small molecule activators of the nuclear factor-kappa B (NF-kB) signaling pathway (AID 651749; active = well fitted activation curve with a large enough effect in the signal ratio; the % refers to the signal ratio; note: series mostly up to about 77 µM; % of control where 0% means no effect). The conditions noted are these: NF-kB-bla ME-180 cells, beta-lactamase FRET ratio, 16 h; hits give high values. In short, it runs like this: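 ME-180 cells stably carrying a beta-lactamase reporter under an NF-kB response element were exposed to compound or DMSO vehicle for 16 hr at 37C, 5% CO2. Pathway activation was read by FRET, since reporter expression disrupts FRET.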

The nature of assay [9]: qHTS assay for small molecule disruptors of the mitochondrial membrane potential - 1 hr assay (AID 651754; calls by dose curve; note: % is set by controls: 0 for no effect and ±100 for the full control effect; nearly all actives have a fitted effect of over 35% in size). In short, it runs like this:
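Steps: seed HepG2 cells and let attach overnight; pin-transfer compound or vehicle; incubate 1 hr at 37C; add Mito-MPS dye for 30 min; read two-channel fluorescence for monomer and aggregate forms.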

A short description of assay [10]: qHTS assay for small molecule disruptors of the mitochondrial membrane potential - 5 hr assay (AID 651755; calls by dose curve; note: % is set by controls: 0 for no effect and ±100 for the full control effect; nearly all actives have a fitted effect of over 40% in size). In short, it runs like this: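 HepG2 cells, attached overnight at 37C, were exposed to compound or DMSO for 5 hr at 37C, 5% CO2. Mito-MPS dye was then added for 30 min, and fluorescence read at 490/535 nm (monomers) and 540/590 nm (aggregates).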
Assay [11] can be described thus: qHTS assay for small molecule agonists of the antioxidant response element (ARE) signaling pathway measured by Nrf2-dependant transcriptional activity (AID 720636; active = well fitted curve in the direction sought with a large enough effect in the repeat runs; an effect the other way counts as inactive or inconclusive;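 note: HepG2 cells with an ARE-driven luciferase reporter; % of control where 0% means no effect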). In short, it runs like this:
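HepG2 ARE-luc reporter line, 1% dialyzed FBS; 6 hr attachment at 37 C, compound pinned in, 16 hr at 37 C/5% CO2; ONE-Glo, 30 min RT, luminescence read.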

Assay [12] addresses Arylsulfatase A (Homo sapiens) (UniProt P15289). Kind of assay: qHTS screen for enhancers of Arylsulfatase A (ASA1): LOPAC Validation Assay (AID 720538). In short, it runs like this: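 SV40-transformed fibroblasts from an MLD patient (ASA-I179S) were treated with compound for 48 h at 37 C. They were then lysed with 0.5 mM pNCS substrate (final) for 14 h at room temperature and stopped with NaOH; signal read by fluorescence (Ex 525/Em 598 nm), with increase denoting enhanced activity.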

The nature of assay [13]: qHTS for compounds that reverse cellular toxicity of Amyloid beta (A-beta) peptide in yeast: LOPAC Validation Assay (AID 720559).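 Note: plate controls were DMSO for no effect and equimolar ferric chloride plus clioquinol rescue for full effect.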 In a few lines: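 Yeast expressing toxic A-beta grown with pinned compounds at 30 C for 48 hr. Growth measured as absorbance at 600 nm; data normalized to DMSO and to an equimolar FeCl3/clioquinol mixture as positive control.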
Assay [14] in a line: qHTS for Activators of Parkin Expression: LOPAC Validation Assay (NLuc Reporter) (AID 720572; note: potency is the fitted concentration of half-maximal effect;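 for activation: 0% = DMSO and 100% = positive control compound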). In short, it runs like this: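 Neuronal line stably carrying a FLuc/NLuc coincidence reporter under the Parkin promoter, seeded 24 h, then dosed in 7-point series for 24 h at 37 C. NLuc luminescence read after FLuc; normalized to DMSO and positive control (100%).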
The nature of assay [15]: qHTS for Activators of Parkin Expression: LOPAC Validation Assay (FLuc Reporter) (AID 720573;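 note: 0% = DMSO and 100% = positive control compounds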). In short, it runs like this:
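Neuronal cell line stably expressing FLuc/NLuc coincidence reporter under the Parkin promoter, 1,500 cells/well, dosed 24 h after seeding in 7-point series for 24 h at 37 C. FLuc luminescence read; normalized to DMSO and positive control (100%).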

The target of assay [16] is T1, Hexokinase-4 (Homo sapiens) + Glucokinase regulatory protein (Homo sapiens) (UniProt P35557+Q14397). The experiment in a line: qHTS assay for inhibitors of recombinant human GCK-GKRP interaction: Diaphorase-coupled assay (AID 743205). In short, it runs like this:
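Compounds pre-incubated 20 min with substrate, then 10 nM GST-GCK with 10 nM FLAG-GKRP added. GCK activity coupled via G6PDH and diaphorase to resorufin (5 mM glucose, 0.4 mM ATP, 0.15 mM NADP+, pH 7.6), read kinetically over 30 minutes at Ex 525/Em 590 nm.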

The target in assay [17] is T1, Hexokinase-4 (Homo sapiens) + Glucokinase regulatory protein (Homo sapiens). Kind of assay: qHTS assay for inhibitors of recombinant human GCK-GKRP interaction: ADP-Glo assay (AID 743206).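 Note: plate controls were DMSO plus enzyme for no effect and no enzyme for full effect.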 In a few lines:
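GST-GCK and FLAG-GKRP (15 nM each in the dispensed mix, with 2 uM S6P) react with 0.4 mM ATP and 5 mM glucose (final) in Hepes pH 7.6 for 60 min at room temperature. ADP is measured by ADP-Glo luminescence.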

For assay [18] the target is unchanged. The experiment in a line: qHTS assay for inhibitors of recombinant human GCK-GKRP interaction: HTRF assay (AID 743207).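 Note: 0% = DMSO with GCK present and -100% = DMSO wells lacking GCK.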 In a few lines: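 HTRF binding of 5 nM GST-GCK and 5 nM FLAG-GKRP with 2 uM S6P in pH 7.1 Hepes buffer (MgCl2, KCl, DTT, Tween 20, BSA). Anti-FLAG XL665 and anti-GST donor added, 60 min at room temperature; 665/615 nm read, normalized to with- and without-GCK controls.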

Several values for one entry are separate records, joined by “and”; a condition that tells them apart may be missing. Equal values may be shown once. Values without a mark were called inactive. Records with an inconclusive call do not appear. Activity calls are given as the source filed them. Unless noted, calls come from the whole dose curve; as a rule, active = well fitted curve in the direction sought with a large enough effect; inconclusive = small, poorly fitted or top-dose-only effect, or another doubt; inactive = no such curve, though single readings can be large; an effect the other way counts as inactive or inconclusive.

T1 sequence (P35557 whole entry, looked up): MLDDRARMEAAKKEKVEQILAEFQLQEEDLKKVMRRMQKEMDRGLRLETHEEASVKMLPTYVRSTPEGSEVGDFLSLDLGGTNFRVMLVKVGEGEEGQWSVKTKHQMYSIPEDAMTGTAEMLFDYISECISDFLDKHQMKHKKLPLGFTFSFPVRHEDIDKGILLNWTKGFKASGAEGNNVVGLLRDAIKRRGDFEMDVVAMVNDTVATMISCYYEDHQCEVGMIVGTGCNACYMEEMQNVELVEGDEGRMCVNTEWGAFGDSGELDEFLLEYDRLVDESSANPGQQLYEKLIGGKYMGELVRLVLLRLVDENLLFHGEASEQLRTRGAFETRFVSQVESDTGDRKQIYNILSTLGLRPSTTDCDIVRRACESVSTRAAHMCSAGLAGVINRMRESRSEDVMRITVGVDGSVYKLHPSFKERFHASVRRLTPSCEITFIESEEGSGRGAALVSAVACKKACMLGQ
T1 sequence (Q14397 whole entry, looked up): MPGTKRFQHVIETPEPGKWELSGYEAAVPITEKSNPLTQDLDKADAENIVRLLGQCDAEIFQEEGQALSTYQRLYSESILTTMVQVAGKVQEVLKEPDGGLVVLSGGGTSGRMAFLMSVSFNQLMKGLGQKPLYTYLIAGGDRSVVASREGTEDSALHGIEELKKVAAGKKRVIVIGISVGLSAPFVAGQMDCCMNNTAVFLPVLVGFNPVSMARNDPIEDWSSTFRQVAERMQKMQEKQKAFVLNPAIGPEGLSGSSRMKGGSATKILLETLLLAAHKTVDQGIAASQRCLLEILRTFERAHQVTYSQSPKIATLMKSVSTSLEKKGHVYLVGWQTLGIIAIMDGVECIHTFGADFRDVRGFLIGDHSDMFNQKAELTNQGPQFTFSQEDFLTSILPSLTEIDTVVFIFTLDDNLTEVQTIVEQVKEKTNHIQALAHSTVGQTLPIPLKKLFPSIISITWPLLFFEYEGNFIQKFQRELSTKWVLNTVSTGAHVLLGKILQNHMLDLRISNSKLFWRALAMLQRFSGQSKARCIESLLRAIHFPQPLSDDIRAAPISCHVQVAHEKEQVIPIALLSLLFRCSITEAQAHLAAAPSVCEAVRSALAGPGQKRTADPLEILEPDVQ
Chain of Arylsulfatase A (Homo sapiens) (P15289 whole entry, looked up): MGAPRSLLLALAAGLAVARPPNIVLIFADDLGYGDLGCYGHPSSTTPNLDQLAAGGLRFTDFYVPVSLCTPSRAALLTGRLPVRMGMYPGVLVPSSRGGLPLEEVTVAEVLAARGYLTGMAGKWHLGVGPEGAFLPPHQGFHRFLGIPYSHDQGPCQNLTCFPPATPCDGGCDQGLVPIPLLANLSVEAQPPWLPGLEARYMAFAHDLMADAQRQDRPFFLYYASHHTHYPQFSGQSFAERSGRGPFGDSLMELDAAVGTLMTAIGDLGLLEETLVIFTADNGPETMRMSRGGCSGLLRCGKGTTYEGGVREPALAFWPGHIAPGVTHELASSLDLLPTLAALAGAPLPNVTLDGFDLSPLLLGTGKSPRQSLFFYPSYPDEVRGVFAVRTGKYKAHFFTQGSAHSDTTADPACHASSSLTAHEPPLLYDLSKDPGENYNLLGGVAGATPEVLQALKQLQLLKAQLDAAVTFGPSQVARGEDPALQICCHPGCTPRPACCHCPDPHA

Turning to `NC(=Nc1ccccc1)Nc1ccccc1`, in assay [1], the activation is -3.94% and -5.84%. For the same compound, the compound was called inactive in assay [2] and in [6]. For the same compound, the Potency result in assay [3] and in [5] was “inactive” throughout. In addition, the Potency in [4] was 12.6 µM (active).

Consider `CCCCOCCOCCOCc1cc2c(cc1CCC)OCO2`, for which the Potency result in assay [7], in [9] and in [10] was “inactive” in each case. Further, the activation was -2.78% and 0.8% in assay [8]; 5.54% and 1.27% in assay [4]. The compound was classed as inactive in [2], in assay [11] and in assay [6].

As for `CCN(Cc1ccncc1)C(=O)C(CO)c1ccccc1` (centres undefined), the Potency entry in [12], in assay [14] and in [18] was “inactive” in each case. Besides, the compound was classed as inactive in assay [13], in assay [15], in [16] and in assay [17].

For the compound `Cc1scc2c1N(C(=O)CN1CCN(C)CC1)c1ccccc1NC2=O`, the Potency entry in assay [12], in assay [14] and in [18] was “inactive” throughout. The compound was classed as inactive in [13], in [15], in assay [16] and in assay [17].

`O=C(O)CCCCCCCC(=O)O`: the Potency entry in assay [7], in [12], in [14] and in [18] was “inactive” each time. Also, the activation is -3.2% in [1], 0.884% in assay [8] and -0.0037% in assay [4]. Further, the outcome in [13], in assay [15], in assay [11], in assay [16] and in assay [17] was inactive.

For the compound `Nc1nc(N)c2nc(-c3ccccc3)c(N)nc2n1`, the Potency in assay [7] was 54.5 µM (active) and 33.5 µM (active); in assay [1], 20 µM (active). Besides, in assay [4], the activation was 13.5% and 13.2%. For the same compound, the Potency result in assay [5], in assay [14] and in assay [18] was “inactive” throughout. Further, the compound was called inactive in assay [13], in assay [15], in assay [11], in [6], in [16] and in [17].

As for `CCOC(=O)C1=C(C)NC(C)=C(C(=O)OC)C1c1cccc([N+](=O)[O-])c1` (centres undefined), the Potency entry in [12] and in [18] was “inactive” throughout. In addition, the result in [13], in [15], in [16] and in assay [17] was inactive. Also, the Potency in [14] is 1.46 µM (active).

On to `C[N+](C)(C)CCOC(=O)CCC(=O)OCC[N+](C)(C)C`, for which the Potency result in assay [12], in [14] and in [18] was “inactive” in each case. Further, the compound was classed as inactive in [13], in assay [15], in [16] and in assay [17].

For `NC(=O)N1c2ccccc2C=Cc2ccccc21`, the Potency result in assay [7], in assay [5], in assay [12], in assay [14] and in assay [18] was “inactive” throughout. Moreover, the activation is -0.533% and -3% in assay [8]; 0.886% and -3.46% in assay [4]. For the same compound, the result in [2], in [15], in [11], in assay [6], in [16] and in assay [17] was inactive.
